Hits are enriched below; roughly 19% of the tested compounds scored in any of these assays.
Giardia killer = Small Molecules that selectively kill Giardia lamblia: qHTS | AID 540267, 2011 | Giardia lamblia trophozoite viability | 340,000 compounds, 0.15% hits | activity change, % at 7.66 µM, hits read low; in the data active = activity change below about -80%; inconclusive = between about -30% and that limit;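 also: parasites exposed to compound for two days anaerobically before the ATP read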
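Each well holds 100 Giardia trophozoites and compound. After two days (48 hrs) at 37 deg C in anaerobic conditions, ATP is quantified by luminescence.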
DT40 TDP1 CPT = qHTS for Inhibitors of human tyrosyl-DNA phosphodiesterase 1 (TDP1): qHTS in cells in presence of CPT; AID 686979, 2013; chicken DT40 Tdp1-/-;hTDP1 cells + 20 nM CPT, ATP luminescence, 48 h; Potency, µM (top dose mostly 46.2 µM), actives largely listed as inhibitors; 420,000 compounds, 12% hits; also: nearly all actives have a fitted effect of over 55% in size
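Chicken DT40 Tdp1-/- cells complemented with human TDP1, 400 cells/well, exposed to compounds plus 20 nM camptothecin for at least 48 h at 37 C; viability read as ATP content by CellTiter-Glo luminescence.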
TDP1 cell noCPT = qHTS for Inhibitors of human tyrosyl-DNA phosphodiesterase 1 (TDP1): qHTS in cells in absence of CPT | 420,000 compounds, 15% hits | Potency, µM (highest dose often 46.2 µM), actives largely listed as inhibitors | DT40 Tdp1-/- hTDP1 cells, no CPT, ATP luminescence, 48 h; also: nearly all actives have a fitted effect of over 55% in size
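Camptothecin absent (DMSO only). Human TDP1-complemented DT40 knockout cells, 400 cells/well, 37 °C for minimum 48 hr; ATP measured via CellTiter-Glo, 30 min dark incubation, luminescence.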
ELG1 repair inh = qHTS screen for small molecules that inhibit ELG1-dependent DNA repair in human embryonic kidney (HEK293T) cells expressing luciferase-tagged ELG1 | HEK293T ELG1-luciferase reporter, luminescence, 16 h; DNA damage induced by 5-fluorouridine | Potency, µM (titrated, usually from 46.1 µM), actives largely listed as inhibitors | AID 504467, 2011 | 330,000 compounds, 2.3% hits; also: nearly all actives have a fitted effect of over 55% in size
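Quantitative HTS, concentration-response format. 2,000 cells/well co-treated with 5-fluorouridine and compound, 16 hr in 5% CO2 at 37 °C; ONE-Glo luminescence read after 30 min.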
IL1B secr inh = qHTS for Inhibitors of Inflammasome Signaling: IL-1-beta AlphaLISA Primary Screen | THP-1 LPS/ATP IL-1B secretion, AlphaLISA, 16 h; stronger effect = lower value | activity change, % at 57.5 µM | 360,000 compounds, 4.7% hits; in the data active = activity change below about -50%; inconclusive = mostly about -30% to -49%
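Secreted IL-1B measured by AlphaLISA bead assay after 16 h compound exposure of THP-1 cells; compounds (final up to 57.5 uM) added 1 h before LPS (250 ng/mL) and ATP (1.25 mM) stimulation; lower signal means less secretion.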
TDP1 inh = qHTS Assay for Inhibitors of Tyrosyl-DNA Phosphodiesterase (TDP1). recombinant TDP1, AlphaScreen DNA substrate cleavage. 350,000 compounds, 0.28% hits. Potency, µM (doses to about 130 µM), usual class: inhibitors; also: nearly all actives have a fitted effect of over 40% in size
Target sequence (Q9NUW8 whole entry, looked up): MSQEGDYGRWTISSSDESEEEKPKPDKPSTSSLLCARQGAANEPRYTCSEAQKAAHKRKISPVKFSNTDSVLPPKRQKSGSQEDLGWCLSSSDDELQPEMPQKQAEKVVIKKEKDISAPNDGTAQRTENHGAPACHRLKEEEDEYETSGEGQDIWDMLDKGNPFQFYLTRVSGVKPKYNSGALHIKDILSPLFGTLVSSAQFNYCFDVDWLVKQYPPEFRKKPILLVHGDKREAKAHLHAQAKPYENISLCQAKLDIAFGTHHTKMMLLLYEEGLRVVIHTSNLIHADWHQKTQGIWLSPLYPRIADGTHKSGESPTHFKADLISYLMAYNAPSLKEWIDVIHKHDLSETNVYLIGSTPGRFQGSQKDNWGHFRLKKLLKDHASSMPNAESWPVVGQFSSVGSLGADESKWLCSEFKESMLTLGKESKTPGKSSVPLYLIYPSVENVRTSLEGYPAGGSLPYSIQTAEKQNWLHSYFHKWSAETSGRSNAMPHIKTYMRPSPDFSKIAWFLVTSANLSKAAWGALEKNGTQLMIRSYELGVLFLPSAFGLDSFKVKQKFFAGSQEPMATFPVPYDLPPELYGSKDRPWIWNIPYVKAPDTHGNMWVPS
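E. coli-derived human Tdp1, 1 nM final. Cpd preinc 15 min RT; substrate 15 nM final, 5 min RT; AS bead mix 10 ug/ml final, 10 min RT. Signal loss = tyrosine-FITC cleavage. No-enzyme wells = max signal.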
Numbers stand for hits. Unless noted, calls follow the shape of the dose curve; as a rule, active = well fitted curve in the direction sought with a large enough effect; inconclusive = small, poorly fitted or top-dose-only effect, or another doubt; inactive = no such curve, though single readings can be large; an effect the other way counts as inactive or inconclusive.

For COc1ccc2c(c1)c(C(O)CN1CCN(Cc3ccc4c(c3)OCO4)CC1)c(C)n2C (stereo not given) the results were Giardia killer inactive, DT40 TDP1 CPT inconclusive, TDP1 cell noCPT 23.1µM, ELG1 repair inh inactive, IL1B secr inh inactive and TDP1 inh inactive.
`Cc1ccc(-n2c(=O)c3c(C)c(C)sc3n(CC(=O)NCc3ccccc3)c2=O)cc1C` gave DT40 TDP1 CPT inactive, TDP1 cell noCPT inactive and TDP1 inh inactive.
`COc1ccc2c(c1)CCCC21NC(=O)N(CC(=O)NCc2cccs2)C1=O` (stereo not given) gave Giardia killer inactive, DT40 TDP1 CPT inactive, TDP1 cell noCPT inactive, ELG1 repair inh inactive, IL1B secr inh inconclusive and TDP1 inh inactive.
Screening CCCCC[C@H](C)N1C[C@H](COCc2ccccc2)Oc2cc(N3CCC[C@@H]3COC)ccc2S1(=O)=O returned DT40 TDP1 CPT inconclusive, TDP1 cell noCPT inconclusive and IL1B secr inh inactive.
For Cc1nc2ccc(C(=O)N/N=C/c3cc([N+](=O)[O-])ccc3O)cc2[nH]1 the results were Giardia killer inactive, DT40 TDP1 CPT inactive, TDP1 cell noCPT inactive, ELG1 repair inh inactive, IL1B secr inh inactive and TDP1 inh inactive.
CSc1nc2nc3c(c(=O)n2[nH]1)CN(Cc1ccccc1)CC3 was read as Giardia killer inactive, DT40 TDP1 CPT 26µM, TDP1 cell noCPT inconclusive, ELG1 repair inh inactive, IL1B secr inh inactive and TDP1 inh inactive.
`COc1ccc(CCNC(=O)c2ccc(CNS(=O)(=O)c3cccc(Cl)c3)cc2)cc1OC` gave Giardia killer inactive, DT40 TDP1 CPT inconclusive, TDP1 cell noCPT 23.1µM, ELG1 repair inh 23.1µM, IL1B secr inh inactive and TDP1 inh inactive.
Screening COc1ccc(CCNC(=O)c2nnn(CC(=O)Nc3ccccc3)c2N)cc1OC returned Giardia killer inactive, DT40 TDP1 CPT inactive, TDP1 cell noCPT inactive, ELG1 repair inh inactive, IL1B secr inh inactive and TDP1 inh inactive.
For COc1ccc(S(=O)(=O)NCc2cccnc2)cc1Br the results were Giardia killer inactive, DT40 TDP1 CPT 4.6µM, TDP1 cell noCPT 5.8µM, ELG1 repair inh inconclusive, IL1B secr inh inactive and TDP1 inh inactive.
`C=CCSc1nnc(NC(=O)c2cn(CC)c3nc(C)ccc3c2=O)s1` gave Giardia killer inactive, DT40 TDP1 CPT inactive, TDP1 cell noCPT inactive, ELG1 repair inh inconclusive, IL1B secr inh inactive and TDP1 inh inactive.
For COc1cc2c(NC3CCN(C)CC3)nc(N3CCCN(C)CC3)nc2cc1OCCCCCCN(C)C the results were DT40 TDP1 CPT 16µM and TDP1 cell noCPT inconclusive.
Screening Cc1cc(C)c2c(=O)n(CC(=O)Nc3ccc(Cl)cc3)sc2n1 returned Giardia killer inactive, DT40 TDP1 CPT 4.1µM, TDP1 cell noCPT 2.6µM, ELG1 repair inh inactive and IL1B secr inh inactive.
COc1cc(CNc2ccc3[nH]c(=O)[nH]c3c2)cc(Br)c1OCc1ccc(F)cc1 was read as Giardia killer inactive, DT40 TDP1 CPT 7.31µM, TDP1 cell noCPT 14.6µM, ELG1 repair inh inactive and TDP1 inh inactive.
Screening CC(C)(C)c1cnnn1-c1ccc(NC(=O)c2ccc(Br)o2)cc1 returned Giardia killer inactive, DT40 TDP1 CPT inactive, TDP1 cell noCPT inactive, ELG1 repair inh inactive, IL1B secr inh inactive and TDP1 inh inactive.
`COc1cccc(C(=O)Nc2ccccc2C(=O)N2CCCC2)c1` gave Giardia killer inactive, DT40 TDP1 CPT inactive, TDP1 cell noCPT inactive, ELG1 repair inh inactive, IL1B secr inh inactive and TDP1 inh inactive.
For CCCCCCCCCCS(=O)(=O)N/N=C/c1ccc(O)cc1 the results were Giardia killer inactive, DT40 TDP1 CPT 16µM, TDP1 cell noCPT inconclusive, ELG1 repair inh inactive, IL1B secr inh inconclusive and TDP1 inh inactive.
Screening NC(=O)C1CCN(C(=O)c2ccc(Cl)c(S(=O)(=O)N3CCc4ccccc43)c2)CC1 returned DT40 TDP1 CPT inconclusive, TDP1 cell noCPT inconclusive and IL1B secr inh inactive.
COc1ccc(C(=O)Nc2ccc3nc(C)sc3c2)cc1OC was read as Giardia killer inactive, DT40 TDP1 CPT inactive, TDP1 cell noCPT inactive, ELG1 repair inh inconclusive, IL1B secr inh -58 and TDP1 inh inactive.
Screening Cc1ccccc1Cn1c2ccccc2c2cnn(CC(=O)NCCc3ccccc3)c(=O)c21 returned DT40 TDP1 CPT 16µM, TDP1 cell noCPT inconclusive and TDP1 inh inactive.
